{"source": "ChEMBL document CHEMBL1201862", "about": "“PubChem BioAssay data set” (2004)", "note": "Screen size: about 57,000 sequences; about 4,200 (7.4%) were called active. Cut-off read from the data, not from the text of the source: active = GI50 up to about 1.1 µM and inactive = higher. Only a sample is shown. Results with a measured potency or affinity are listed apart.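 Assay format: 96-well plates, 48-hour exposure. Here, GI50 denotes the concentration required for 50% inhibition of growth.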"}
{"system": "UACC-62", "assay": "NCI tumour cell line growth inhibition, 48 h", "units": {"GI50": "µM"}}
{"substance": "[Bis(aminomethyl)tetramethylenesilane]dichloropaltinum(II), CHEMBL2146205", "GI50": 16}
{"substance": "[Bis(aminomethyl)ethylmethylsilane]tetrachloroplatinum(IV), CHEMBL2146192", "GI50": 2.39}
{"substance": "CISPLATIN, CHEMBL11359", "GI50": 1.18}
{"substance": "[Bis(aminomethyl)dimethylsilane]tetrachloroplatinum(IV), CHEMBL2146190", "GI50": 4.57}
{"substance": "[Bis(aminomethyl)pentamethylenesilane]tetrachloropaltinum(IV), CHEMBL2146204", "GI50": 0.935}
{"substance": "[Bis(aminomethyl)diethylsilane]tetrachloroplatinum(IV), CHEMBL2146203", "GI50": 3.93}
{"substance": "cis-Bis[[(trimethylsilyl)methyl]amino]tetrachloroplatinum(IV), CHEMBL2146191", "GI50": 5.21}
{"substance": "[Bis(aminomethyl)pentamethylenesilane]dichloropaltinum(II), CHEMBL2146202", "GI50": 2.72}
{"substance": "[Bis(aminomethyl)dimethylsilane]dichloroplatinum (II), CHEMBL2146201", "GI50": 15.3}
{"substance": "mu-(1,7-nanodiamine-N,N')bis-(cis-aminedichloroplatimum (II)), CHEMBL2146215", "GI50": 3.44}
{"substance": "[Bis(aminomethyl)tetramethylenesilane]tetrachloropaltinum(IV), CHEMBL2146189", "GI50": 3.87}
